# Molecular target: TevN201-ZFE-6xHis (I-TevI 1-201 fused to ryA zinc finger) (synthetic (bacteriophage T4 I-TevI …))
# Experiment: cleavage_in_vitro; 10 mM MgCl2, 100 mM NaCl, pH 8.0, 37 C
# Conditions: tags: C-terminal 6xHis; dsDNA, one strand shown
# Protocol: Single time-point cleavage assays to determine the EC_{0.5max} of N201 Tev-ZFE were performed in buffer containing 20 mM Tris-HCl pH 8.0, 100 mM NaCl, 10 mM MgCl₂, 5% glycerol, 1 mM DTI and 10 nM pTZHS1.33. Reactions were incubated for 3 minutes at 37° C., stopped with 5 μl stop solution (100 mM EDTA, 40% glycerol, and bromophenol blue), and electrophoresed on a 1% agarose gel prior to staining with ethiduium bromide and analysis on an AlphaImager™3400 (Alpha Innotech). The EC_{0.5max} was determined by fitting the data to the equation
# Cleavage assays were performed with wild type and mutant substrates and increasing concentrations of TevN201-ZFE to determine the amount of protein required for half-maximal cleavage (EC_{0.5max}). […] The greater substrate discrimination observed in the genetic assay likely reflects lower in vivo protein concentrations than those used for in vitro cleavage assays. […] Although the BmoN221-ZFE substrate specificity was not tested extensively, it was shown that the chimeric endonuclease cleaved the Bmo-ryA substrate plasmid, but not the target-less control plasmid.
row,Sequence,binding signal
1,CTAGACAACACTCAGTAGATGTTTTCTTGGGTCTACCGTCCCACGCCGCATG,~4.7 fold higher EC0.5max vs TZ1.33
2,CTAGAAAACACTCAGTAGATGTTTTCTTGGGTCTACCGTCCCACGCCGCATG,~60 fold higher EC0.5max vs TZ1.33
